Assay outcomes: PubChem BioAssay, National Center for Advancing Translational Sciences (NCATS)
Hits are enriched below; roughly 2.4% of the tested compounds scored in any of these assays.
KAT2A inh: blocks human GCN5L2 histone acetyltransferase. Q92830. GCN5L2 HAT assay, ThioGlo1 CoA-SH fluorescence. Potency, µM (doses to about 58.9 µM), for the others: top-dose activity change, negative = inhibition, hits mostly inhibitors. 390,000 tested, 0.21% active. AID 504327; note: potency is the fitted concentration of half-maximal effect; % is set by controls: 0 for no effect and ±100 for the full control effect
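Fluorescence readout, Ex340nm/Em540nm: ThioGlo1 (50uM final) reacts with free CoA thiol released as 20nM GCN5L2 acetylates H3(1-25) peptide (75uM) using acetyl-CoA (70uM). Compound and enzyme sat 15 min beforehand; 20 min room-temperature reaction.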
POLI inh: blocks human DNA polymerase iota activity. Potency, µM (titrated, usually from 115 µM), inactives show at the highest dose activity, negative = inhibition, actives largely listed as inhibitors. Pol iota fluorescent replication assay, 10 min. AID 588590. 390,000 tested, 1% active. Q9UNA4; note: potency is the fitted concentration of half-maximal effect
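Fluorescent replication assay read twice, at 0 min and 10 min after adding 50 nM (final) substrate. Enzyme (10 nM) and compounds were first incubated 15 min at room temperature; enzyme-free buffer wells were negative controls.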
POLB inh: DNA polymerase beta (human) inhibition. 340,000 tested, 1.3% active. AID 485314. Pol beta primer extension/strand displacement, fluorescence kinetic. Potency, µM (series often up to 114 µM), for inactives: at the highest dose activity change, negative = inhibition, most hits filed as inhibitors; note: potency is the fitted concentration of half-maximal effect; % is set by controls: 0 for no effect and ±100 for the full control effect
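Enzyme-only controls used 10 nM Pol beta; buffer lacking enzyme served as negative control. Compound preincubated 15 min, then 50 nM substrate added; 0 and 10 min reads at room temperature.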
Pol kappa inh-1: inhibitors of human DNA polymerase kappa; 400,000 tested, 0.53% active; purified Pol kappa, fluorescent DNA synthesis assay, 10 min; Q9UBT6; AID 588579; Potency, µM (top dose mostly 107 µM), inactives show at the top dose activity, negative = inhibition, actives largely listed as inhibitors; note: potency is the fitted concentration of half-maximal effect; % is set by controls: 0 for no effect and ±100 for the full control effect
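50 nM final substrate added after 15 min RT preincubation of 10 nM Pol kappa with compound; fluorescence read at 0 and 10 min.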
Pol eta inh-1: inhibitors of human DNA polymerase eta; Q9Y253; recombinant Pol eta, fluorescent DNA replication assay; Potency, µM (highest dose often 114 µM), for the others: at the top dose activity change, negative = inhibition, hits mostly inhibitors; 390,000 tested, 1.2% active; note: potency is the fitted concentration of half-maximal effect; % is set by controls: 0 for no effect and ±100 for the full control effect
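Pol eta (10 nM) was preincubated with compounds for 15 min at room temperature, after which fluorescent replication substrate (50 nM final) was added to start the reaction. Fluorescence was read kinetically at 0 and 10 min.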
GLS inhibitor: inhibitors of human glutaminase (GLS); GLS enzymatic activity, qHTS titration; Potency, µM (doses to about 45.5 µM), for inactives: at the highest dose activity change, negative = inhibition, most hits filed as inhibitors; 410,000 tested, 0.21% active; AID 624170; note: potency is the fitted concentration of half-maximal effect; % is set by controls: 0 for no effect and ±100 for the full control effect
Target sequence (O94925 whole entry, looked up): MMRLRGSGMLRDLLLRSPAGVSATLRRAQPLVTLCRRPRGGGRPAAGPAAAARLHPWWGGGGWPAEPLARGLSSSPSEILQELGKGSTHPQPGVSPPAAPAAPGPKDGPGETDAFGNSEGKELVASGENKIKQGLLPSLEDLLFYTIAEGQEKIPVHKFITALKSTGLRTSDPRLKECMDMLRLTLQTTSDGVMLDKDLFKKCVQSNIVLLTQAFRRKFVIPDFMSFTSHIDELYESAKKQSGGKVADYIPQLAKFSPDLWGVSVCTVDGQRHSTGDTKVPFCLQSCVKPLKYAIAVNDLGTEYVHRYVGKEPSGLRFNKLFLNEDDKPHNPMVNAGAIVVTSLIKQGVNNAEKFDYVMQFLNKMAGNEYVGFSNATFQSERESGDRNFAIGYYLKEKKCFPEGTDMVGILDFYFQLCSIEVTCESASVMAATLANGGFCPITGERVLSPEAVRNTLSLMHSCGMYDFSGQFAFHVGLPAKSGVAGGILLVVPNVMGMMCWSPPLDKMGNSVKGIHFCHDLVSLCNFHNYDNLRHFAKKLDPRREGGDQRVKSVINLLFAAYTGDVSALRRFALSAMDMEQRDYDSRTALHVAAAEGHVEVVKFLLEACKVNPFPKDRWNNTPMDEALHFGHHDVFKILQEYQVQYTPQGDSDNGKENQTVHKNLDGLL
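Enzyme dispensed in phosphate buffer (45 mM, pH 8.2, 0.02% Tween-20), compounds pinned in, then 1 mM L-glutamine solution and the glutamate oxidase–HRP–Amplex Red mix added; fluorescence read immediately and again after 30 min at room temperature.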
GALK inh confirm: confirmation of human galactokinase (GALK) inhibitors. shares compounds with Pol eta inh-1. purified GALK, Kinase-Glo ATP depletion luminescence. Potency, µM (top dose mostly 115 µM), for the others: top-dose activity, negative = inhibition, actives largely listed as inhibitors. 150 tested, 70% active. AID 2015
GALK redox cs: counter-screen for GALK inhibitors: redox cycling H2O2 generation; shares compounds with Pol eta inh-1; 150 tested, 40% active; Potency, µM (series often up to 115 µM), for the others: top-dose activity change, negative = H2O2 signal, most hits filed as inhibitors; Phenol red-HRP H2O2 redox cycling, absorbance 600 nm; AID 2035
HEK293 viability: counter-screen for GALK inhibitors: HEK293 cell cytotoxicity | shares compounds with Pol eta inh-1 | AID 2547 | 170 tested, 10% active | Potency, µM (doses to about 46.1 µM), for inactives: top-dose activity change, negative = cytotoxicity, usual class: inhibitors | HEK-293 viability, ATP luminescence (CellTiter-Glo), 24/48 h; note: potency is the fitted concentration of half-maximal effect; % is set by controls: 0 for no effect and ±100 for the full control effect
Pol kappa inh-2: confirmation of human DNA polymerase kappa inhibitors | shares compounds with Pol eta inh-1 | purified Pol-kappa, fluorescent strand-displacement substrate | Potency, µM, hits mostly inhibitors | 920 tested, 76% active; note: potency is the fitted concentration of half-maximal effect
Pol eta inh-2: confirmation of human DNA polymerase eta inhibitors. Pol eta primer extension, TAMRA/BHQ fluorescence, 10 min. shares compounds with Pol eta inh-1. 2,600 tested, 64% active. Potency, µM, most hits filed as inhibitors; note: potency is the fitted concentration of half-maximal effect
The depositor's hits bear a star; u = inconclusive; x = no result shown; ! = a repeat was not active; [ ] = another dose, or the depositor's remark. Calls come from the whole dose curve; as a rule, active = well fitted curve in the direction sought with a large enough effect; inconclusive = small, poorly fitted or top-dose-only effect, or another doubt; inactive = no such curve, though single readings can be large; an effect the other way counts as inactive or inconclusive.

SMILES	KAT2A inh	POLI inh	POLB inh	Pol kappa inh-1	Pol eta inh-1	GLS inhibitor	Pol eta inh-2	others
CC(C)c1ccc(/C=c2\sc3nc(-c4ccncc4)nn3c2=O)cc1	1%	-2%	7%	-10%	u	9%	x
COc1ccc(NS(=O)(=O)c2ccc3c(c2)n(C)c(=O)c(=O)n3C)cc1Cl	-4%	6%	33%	-4%	-9%	-11%	x
O=C(Cc1ccc[nH]c1=O)c1ccc(F)cc1	x	10%	x	-6%	x	x	x
O=C(CSc1n[nH]c(-c2ccccc2)n1)NCCCc1ccccc1	-3%	-5%	7%	-11%[60.1 µM]	-22%	7%	x
O=C(NNC(=O)c1ccccc1C(=O)O)c1cc2ccccc2o1	-3%	u	1%	-8%	0%	12%	x	GALK inh confirm=33µM*;GALK redox cs=0%;HEK293 viability=2%
C=CCn1c(SCc2nc3sc(C(=O)O)c(C)c3c(=O)[nH]2)nnc1-c1ccc(C(C)(C)C)cc1	-1%	u	22µM*	35µM*	7.1µM*	-25%	30*	Pol kappa inh-2=12*
NC1=NC(=O)/C(=C/c2cn(CCC(=O)O)nc2-c2ccc(Cl)cc2)S1	-3%	-17%	30%	-16%	14µM*	19%	x	Pol kappa inh-2=17*
CCOC(=O)C1CCN(C(=O)CCc2nc3sc4c(c3c(=O)[nH]2)CCCC4)CC1	-9%	28µM*	x	u	22µM*	-10%	u
O=C(O)C(c1ccccc1)N1C(=O)/C(=C/c2cccs2)SC1=S (stereo not given)	-2%	u	1%	0%	-8%	0%	x
CC(=C/c1ccco1)/C=N/NC(=O)Cc1cccn1C	-4%	56µM*	9%	u	u	-6%	x	Pol kappa inh-2=42*
CCOc1ccc(S(=O)(=O)NCCc2sc3nc(-c4ccc(F)cc4)nn3c2C)cc1	-2%	-5%	-20%	1%[60.1 µM]	-16%	8%	x
COc1ccc2cc(C(=O)NCc3ccccc3)c(=Nc3ccc(C(=O)O)cc3)oc2c1	-8%	12%	1%	-7%	32µM*	u	u
O=C(Nc1nnc(SCc2ccc(F)cc2)s1)C1CC(=O)N(c2ccc3c(c2)OCCO3)C1 (stereo not given)	-8%	-8%	3%	-6%	-6%	18%	x
CCOC(=O)N/N=C\C=C\c1ccco1	1%	u	u	-37%	79µM*	10%	76*
O=C(O)c1cccc(-c2ccc(/C=N/NC(=O)C3COc4ccccc4O3)o2)c1 (stereo not given)	-12%	u	20µM*	u	28µM*	0%	60*
Cc1ccccc1-c1noc(-c2ccc(N3CCCC3)c([N+](=O)[O-])c2)n1	-4%	19%	-25%	-14%	-17%	-7%	x
CN1C(=O)c2ccccc2NC(=O)[C@]12O[C@@H]2c1cccc(O)c1	u	u	45µM*	40µM*	11µM*	u	38*
CCOc1ccc(NC(=O)CCn2cccn2)cc1	-8%	3%	4%	0%	-7%	1%	x
CCOc1cc(/C=N/NC(=O)c2nnn(-c3nonc3N)c2C)ccc1OCc1ccc(F)cc1	-6%	28%	1%	0%	-5%	-5%	x
COc1ccc(CCNC(=O)C2CCN(c3ncnc4c3nc3n4CCCCC3)CC2)c(OC)c1	-3%	13%	9%	-1%	-14%	0%	x
CN=c1scc(-c2cccs2)n1/N=C/c1ccccc1O	-13%	-18%	7%	-4%	-19%	12%	x
CC(=O)Nc1sc2c(c1-c1nc3ccccc3s1)CCSC2	x	x	x	x	x	x	76*
Cc1cc(NS(=O)(=O)c2ccc(NC(=O)COc3ccccc3[N+](=O)[O-])cc2)no1	-6%	35µM*	18µM*	u	20µM*	15%	67*
NS(=O)(=O)c1ccc(Oc2ccc(S(N)(=O)=O)cc2)cc1	-7%	6%	-2%	-1%	-14%	1%	x
Fc1ccc(Nc2nc(NCc3ccco3)nc3nccnc23)cc1	x	-3%	x	0%	x	x	x
SMILES	KAT2A inh	POLI inh	POLB inh	Pol kappa inh-1	Pol eta inh-1	GLS inhibitor	Pol eta inh-2	others
CC(C)(C)c1ccc2c(c1)OC(C(=O)N/N=C\c1ccc(-c3cccc(C(=O)O)c3)o1)CO2 (stereo not given)	-22%	u	-37%	u	11µM*	u	17*
COc1ccc(Br)cc1/C=C/C(=O)NC(=S)Nc1ccc(Cl)c(C(=O)O)c1	0%	17%	12%	2%	25µM*	3%	x	Pol kappa inh-2=u
O=C(NCCc1ccccc1)[C@@H]1CC=C[C@@H]2CCN(C3CC3)C(=O)[C@@H]21	x	-3%	x	-9%	x	x	x
Nc1nc2ncn(COCCO)c2c(=O)[nH]1	x	11%	x	3%	x	x	x
Cc1ccc(-n2ncc(C(=O)NCCCN3CCc4ccccc4C3)c2C2CCN(C(=O)OC(C)(C)C)CC2)c(C)c1	-15%	8%	-2%	-6%	-9%	9%	x
Oc1ccc(NCc2ccc(OCc3ccccc3)cc2)cc1	-10%	10µM*	2%	u	79µM*!	11µM*!	u
COc1ccc(C2c3c(oc4ccccc4c3=O)C(=O)N2CCN2CCOCC2)cc1OC (stereo not given)	x	16%	x	3%	-13%	-1%	x
